{
  "source": "PubChem BioAssay (NCI)",
  "note": "The panel holds about 83,000 compounds, 20% with a hit somewhere; the sample as a whole holds those more often.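 Step 1: grow cells in 96-well plates. Step 2: add test compound at a single concentration. Step 3: incubate 48 h. Step 4: record percent growth.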 Unmarked numbers belong to inactive results. Activity calls are given as the source filed them. The calls were made as follows: active = growth percent below 10; inactive = the rest.",
  "data": [
    {"test_system": "HL-60(TB) leukemia", "test": "NCI-60 one-dose screen, 48 h (100 = growth as untreated, 0 = no growth, -100 = all killed)", "details": "10 µM unless noted", "values": [
      {"smiles": "COc1cc2c(cc1OCCCN1CCN(c3ncnc4ccccc34)CC1)N=CC1CCCN1C2=O", "note": "(configuration not stated)", "growth": "-53.2% (active)"},
      {"smiles": "C/C(=C(/c1ccccc1)c1ccc(N2C(=O)c3cccc4c(NCc5ccccc5)ccc(c34)C2=O)cc1)c1ccccc1", "growth": "103%"},
      {"smiles": "Cc1cn(-c2cc(NC(=O)c3ccc(C)c(Nc4nccc(-c5cnccn5)n4)c3)cc(C(F)(F)F)c2)cn1", "growth": "33.4%"},
      {"smiles": "O=C1/C(=C/c2ccc(O)cc2)Oc2ccc(Cl)cc21", "growth": "81%"},
      {"smiles": "COc1ccc(F)cc1/C=C/C(=O)/C=C(/C=C/c1cc(F)ccc1OC)OB(F)F", "growth": "-8.82% (active)"},
      {"smiles": "Cc1ccc(S(=O)(=O)Oc2ccc3c4c(c(=O)oc3c2)CCCCC4)cc1", "growth": "20.4%"},
      {"smiles": "CN(C)c1cnccn1", "growth": "90.3%"},
      {"smiles": "COc1ccc2c(c1)C(=Nc1cc(OC)c(OC)c(OC)c1)C(=O)N2", "growth": "96.1%"},
      {"smiles": "O=C(O)c1ccc2c(c1Sc1ccccc1)C(=O)c1ccccc1C2=O", "growth": "95.8%"},
      {"smiles": "CCOc1ccc(NC(=O)CSc2oc(-c3ccccc3)nc2S(=O)(=O)c2ccc(C)cc2)cc1", "growth": "65.6%"},
      {"smiles": "CC1(C)C(=O)/C(=C\\c2ccccn2)C[C@]2(C)[C@H]3CC[C@@H]4[C@@H](C(=O)/C=C/c5ccccn5)CC[C@@]4(C)[C@]3(C)CC[C@@H]12", "growth": "-14.4% (active)"},
      {"smiles": "CCCCNc1cc(-c2cn[nH]c2-c2cc(C)cc(OC)c2)nc(-c2cccnc2)n1", "growth": "105%"},
      {"smiles": "Cc1cc(O)c(C2=NN(c3ccc(S(N)(=O)=O)cc3)C(/C=C/c3ccccc3)C2)cc1Cl", "note": "(configuration not stated)", "growth": "89.7%"},
      {"smiles": "C#Cc1cc(C(=O)Nc2ccc(CN3CCN(C)CC3)c(C(F)(F)F)c2)ccc1C", "growth": "77.8%"},
      {"smiles": "O=C(Nc1ccccc1F)Nc1ccccc1Cl", "growth": "52%"},
      {"smiles": "CN1CCN(C(=O)c2c3c(n4ccccc24)C(=O)c2ncccc2C3=O)CC1", "growth": "53.4%"},
      {"smiles": "NC(=O)NN=C(C1CC1)C1CC1", "growth": "62.2%"},
      {"smiles": "O=C(NOCCO)c1cc(CN2OCCCC2=O)c(F)c(F)c1Nc1ccc(I)cc1F", "growth": "18.2%"},
      {"smiles": "COC(=O)[C@H](CCCCNC(=O)OCc1ccccc1)NC(=O)[C@@H](NC(=O)Nc1cc(C(F)(F)F)cc(C(F)(F)F)c1)C(C)C", "growth": "-9.21% [100 µM] (active)"},
      {"smiles": "Cc1ccc(NC(=S)NNC(=S)Nc2ccc(C)cc2)cc1", "growth": "44.7%"},
      {"smiles": "N#CC1=C(N)Oc2c(sc3c(F)cccc23)C1c1ccc([N+](=O)[O-])cc1", "note": "(configuration not stated)", "growth": "-7.41% (active)"},
      {"smiles": "O=C(NCCCNc1cc(-c2cn(-c3ccccc3)nc2-c2cccc(O)c2)ccn1)c1ccccc1", "growth": "8.91% (active)"},
      {"smiles": "COc1ccc(OC)c(/C=C2\\COc3ccc(O)c(O)c3C2=O)c1", "growth": "-11% (active)"},
      {"smiles": "Cc1c(NC(=O)c2sc3nc4c(cc3c2N)CN(Cc2ccccc2)CC4)cccc1C(F)(F)F", "growth": "3.22% (active)"},
      {"smiles": "CCOC(=O)c1c(C)nc2c(c1N)CC(=O)N2Cc1ccc(F)cc1", "growth": "83.5%"},
      {"smiles": "O=C1C(=O)c2c(nc3ccc(C(F)(F)F)cn23)-c2ccccc21", "growth": "-47% (active)"},
      {"smiles": "Cc1cc2nc3c4cc([N+](=O)[O-])ccc4n(CCN(C)C)c3nc2cc1C", "growth": "-4.06% (active)"},
      {"smiles": "CN1CCN(C(=O)[C@]23CCC(C)(C)C[C@H]2C2=CC[C@@H]4[C@@]5(C)C/C(=C/c6ccncc6)C(=O)C(C)(C)[C@@H]5CC[C@@]4(C)[C@]2(C)CC3)CC1", "growth": "-41.7% (active)"},
      {"smiles": "O=C1Nc2ccccc2/C1=C/c1cccn1C(=O)c1ccc(Cl)s1", "growth": "57.3%"},
      {"smiles": "COc1cnc2c(c1)C(=O)c1c-2n(CCCNC2=NCCS2)c(=O)c2cc([N+](=O)[O-])ccc12", "growth": "-58.7% (active)"},
      {"smiles": "O=C(Nc1cccc(-n2cc(-c3ccncc3)c(-c3ccc(O)c(Cl)c3)n2)c1)c1cccc(C(F)(F)F)c1", "growth": "13.3%"},
      {"smiles": "COc1ccc(-c2nc(/C=N/Nc3cc(C)nc4ccc(Br)cc34)c(C)o2)cc1", "growth": "-51.5% (active)"},
      {"smiles": "CCOC(=O)c1nc2c3ccccc3cnn2c1C(=O)c1ccc(OC)cc1", "growth": "102%"},
      {"smiles": "COc1ccc(-c2c(N)n[nH]c2-c2cc3c(c(OC)c2OC)OCO3)cc1", "growth": "63.1%"},
      {"smiles": "N#Cc1ccc(N2Cc3cc(Cl)ccc3OC3=C2C(=O)N(Cc2ccccc2)C3=O)cc1", "growth": "-48.2% (active)"},
      {"smiles": "Nc1c(C(=O)Nc2cccc(C(F)(F)F)c2)sc2nc3c(cc12)C(O)CCC3", "note": "(configuration not stated)", "growth": "-0.216% (active)"},
      {"smiles": "COc1cc(/C=C2\\CCC/C(=C\\c3ccc(OCC4CO4)c(OC)c3)C2=O)ccc1OCC1CO1", "note": "(configuration not stated)", "growth": "-3.96% (active)"}
    ]}
  ]
}
